High-throughput results (PubChem)
Sampled rows, rich in hits. Any-hit rate of the full collection: about 3.9%.
Tb PFK block: T. brucei PFK enzyme inhibition; T. brucei PFK, ADP-Glo luminescence; Potency, µM (series often up to 57.5 µM), inactives show at the top dose activity, negative = inhibition, hits mostly inhibitors; actives 0.17% (n = 330,000); AID 485367;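 further: 0% = uninhibited 1x PFK enzyme wells and -100% = no-enzyme wells; nearly all actives have a fitted effect of over 60% in size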
Target sequence (O15648 whole entry, looked up): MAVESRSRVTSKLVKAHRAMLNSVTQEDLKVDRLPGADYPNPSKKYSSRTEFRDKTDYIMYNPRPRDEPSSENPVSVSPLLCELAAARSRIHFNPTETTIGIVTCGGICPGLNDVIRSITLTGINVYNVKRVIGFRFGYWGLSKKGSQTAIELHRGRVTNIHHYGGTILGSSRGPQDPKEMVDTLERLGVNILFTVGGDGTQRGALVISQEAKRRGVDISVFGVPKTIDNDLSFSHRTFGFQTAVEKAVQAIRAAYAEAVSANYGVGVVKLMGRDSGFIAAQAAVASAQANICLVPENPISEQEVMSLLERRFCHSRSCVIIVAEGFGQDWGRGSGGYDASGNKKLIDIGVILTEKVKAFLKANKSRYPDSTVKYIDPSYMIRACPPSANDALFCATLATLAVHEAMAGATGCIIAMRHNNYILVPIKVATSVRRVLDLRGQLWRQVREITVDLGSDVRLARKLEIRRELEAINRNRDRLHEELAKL
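In TEA buffer at pH 8.0 with 5 mM MgCl2, enzyme (1.25 nM) converted F6P (0.5 mM) and ATP (0.1 mM) for 45 min at room temperature. ADP product was read by luciferase luminescence.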
PLK1 PBD block: blocks phosphopeptide binding to human PLK1 polo-box domain | P53350 | Plk1 PBD binding of FITC phosphopeptide, fluorescence polarization | Potency, µM, inactives show max response, negative = inhibition, hits mostly inhibitors | actives 2.8% (n = 360,000) | AID 720504; further: series mostly up to about 57 µM; on the % scale 0 is the no-effect control and ±100 the full control effect; nearly all actives have a fitted effect of over 65% in size
VDR inh: inhibitors of human vitamin D receptor; P11473; Potency, µM, without a hit: max response, negative = inhibition, hits mostly inhibitors; actives 0.93% (n = 400,000); VDR-SRC2-3 peptide fluorescence polarization, 2 h; further: on the % scale 0 is the no-effect control and ±100 the full control effect
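Signal is fluorescence polarization, reporting how far test compounds block the interaction of VDR with the SRC2-3 coregulator peptide after a 2 h room-temperature incubation.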
BRCA1 expr act: activators of BRCA1 expression. Potency, µM (highest dose often 46.1 µM), for inactives: top-dose activation, actives largely listed as activators. MCF7-BRCA1-FFLuc reporter, luminescence, 48 h; response scale: scaled: vehicle 0%, 10 µM genistein 100%. actives 1.1% (n = 380,000); further: nearly all actives have a fitted effect of over 80% in size
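48 h compound treatment of MCF7-BRCA1-FFLuc cells (phenol-red free MEM, 37 °C), then 15 min with luciferase substrate and luminescence imaging.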
* hit, by the source's call; ? = inconclusive; · = no result given; ! = repeats disagree; [ ] = remark or other dose. The call rests on the fitted dose curve; in most records, active means well fitted curve in the direction sought with a large enough effect; inconclusive means small, poorly fitted or top-dose-only effect, or another doubt; inactive means no such curve, though single readings can be large; an effect the other way counts as inactive or inconclusive. Potency means the concentration at half of the fitted maximal effect.

SMILES	Tb PFK block	PLK1 PBD block	VDR inh	BRCA1 expr act
Cc1oc(-c2ccccc2)cc1C(=O)Nc1cccc(/C=C/C(=O)O)c1	10%	21µM*	-8%	28%
COc1ccc2[nH]c(=O)c(CN(C3CCCCC3)C(c3nnnn3Cc3ccco3)C(C)C)cc2c1 (stereo not given)	3%	?	?	-59%
Cc1ccc(NC(=O)Nc2ccc(F)cc2)cc1Cl	-5%	-8%	-1%	2.8µM*
CC(=O)Nc1ccc(NC(=O)COc2ccc(Br)cc2C)cc1	-1%	-3%	7%	-11%
COc1cccc(NC(=O)Nc2ccc3c(c2)OCO3)c1	-3%	-7%	-12%	2.8µM*
CN(C)C(=O)Nc1ccccc1CC[N+](=O)[O-]	-2%	-11%	2%	-3%
CCCc1noc(-c2cccc([N+](=O)[O-])c2)n1	1%	2%	9%	-5%
CCNC(=O)C1CC(=O)N(c2ccc(Br)cc2)C1 (stereo not given)	1%	24µM*	-18%	16%
CCOc1ccc(C2=NC(c3ccncc3)=Nc3ccc(C)cc3N2)cc1OCC	·	·	3%	·
Cc1ccc(-c2nnc(-c3ccc(Br)cc3)o2)o1	2%	-5%	15%	3.2µM*
Cc1ccccc1OCC(=O)Nc1cc(-c2cccc(Br)c2)nn1-c1ccccc1	·	·	13%	0%
Cn1cc(S(=O)(=O)c2ccc(Cl)cc2)c(=O)c2cc(F)c(N3CCCCCC3)cc21	·	·	25%	·
O=S(=O)(Nc1nc2ccc(S(=O)(=O)N3CCCC3)cc2s1)c1ccc(F)cc1	0%	17µM*	-6%	4%
CCn1c(Cl)c(C=O)s/c1=N\S(=O)(=O)c1ccccc1	-26%	12µM*	3.2µM*	-100%
CC(C)C(NC(=O)c1ccc(F)cc1)C(=O)N1CCN(C(=O)c2ccco2)CC1 (stereo not given)	1%	-3%	-23%	0%
Cc1oc(-c2cccc(Cl)c2)nc1CN1CCC(C(=O)NCc2ccc(F)cc2)CC1	·	·	-20%	·
O=c1c2ccccc2nc2c3ccccc3cnn12	5%	6%	11%	7.9µM*
CS(=O)c1ccccc1O (stereo not given)	3%	-5%	15%	8%
Cc1cc(C)cc(NC(=O)CCCN2C(=O)C(c3ccccc3)Oc3cccnc32)c1 (stereo not given)	-5%	24µM*	-15%	-37%
Cc1nnc(N(Cc2ccco2)C(=O)c2cccc(C#N)c2)s1	-7%	30µM*	2%	0%
O=C(Nc1ccc(Cl)cc1Cl)c1ccc(Br)o1	1%	-4%	-6%	18%
Cc1nn(CC(=O)Nc2cccc(C(F)(F)F)c2)c(=O)c2cccn12	4%	27µM*	-30%	-9%
CN=c1scc(C)n1/N=C/c1ccc(O)c(O)c1O	?	6.7µM*	-3%	-34%
Clc1ccc(C2=Nn3c(Cn4nnc5ccccc54)nnc3SC2)cc1	-14%	8.4µM*	79µM*	-18%
Cc1cc(C)c(NC(=O)c2ccc3c(c2)NC(=O)C(C)S3)c(C)c1 (stereo not given)	-3%	-4%	-3%	-2%
SMILES	Tb PFK block	PLK1 PBD block	VDR inh	BRCA1 expr act
COc1cccc(N=Nc2c(C)[nH]n(-c3ccccc3)c2=O)c1	0%	-2%	-8%	-1%
COc1cccc(-c2cnc(C(O)c3ccccc3)[nH]2)c1 (stereo not given)	·	1%	·	11µM*
Oc1ccc(Cl)cc1C=Nc1ccccc1Br	1%	-13%	-19%	-1%
COc1ccc(C2OC3=C(Nc4cc(C)c(C)cc4N3)C2=O)cc1 (stereo not given)	1%	3%	-9%	2.8µM*
CC(=O)Cn1cnc2c(sc3nc(C)cc(C)c32)c1=O	0%	-7%	11%	11µM*
Cc1ccc(CNC(=O)c2cc(=O)c3cc(C)c(C)cc3o2)cc1	·	·	5%	·
CSc1nnc(-c2ccco2)c(-c2ccco2)n1	?	27µM*	-4%	-35%
CNc1ncnc2c1ncn2[C@H]1CN(Cc2cccnc2)C[C@@H](CO)O1	·	-10%	·	1%
COC(=O)c1nc(NC(=O)C(C)C)n[nH]1	4%	21µM*	7%	0%
CN(C)C(=O)c1ccc(-c2cc(-n3ccnc3)ncn2)cc1	·	·	-4%	·
CSc1ccc(CCNC(=O)Cn2c(C)c3cnn(-c4ccccc4)c(=O)c3c2C)cc1	·	·	6%	0%
O=C(Nc1ccc2c(c1)OCCO2)c1cnc2n(c1=O)CCS2	0%	-2%	8%	7.1µM*
CC1CCN(S(=O)(=O)N2CCCC(C(=O)NCc3ccc(F)cc3)C2)CC1 (stereo not given)	1%	27µM*	79µM*	0%
O=C1OC2(c3ccccc31)c1cc(I)c(O)c(I)c1Oc1c2cc(I)c(O)c1I	?	·	4.5µM*	·
COc1ccc(NC(=O)Cc2csc(COc3cccc(C)c3)n2)c(OC)c1	·	·	11%	·
O=C(C(O)c1ccccc1)N1CCN(S(=O)(=O)c2ccc(C(F)(F)F)cc2)CC1 (stereo not given)	·	-9%	·	·
Cc1ccc(SSc2cc(C)ccc2N)c(N)c1	21µM*	0.34µM*	6.3µM*	16%
CNc1nc(Cl)c(SC)c(NCc2cccc(OC)c2)n1	1%	11µM*	?	-38%
CN(C)CCCNc1nc2cc(-c3ccc(F)cc3)sc2c(=O)n1C	·	-2%	·	0%
O=[N+]([O-])c1ccc(CSc2nnc(Cc3ccccc3)n2-c2ccc(F)cc2)cc1	0%	-3%	-15%	-31%
O=C1/C(=C/c2cccnc2)Oc2cc(OS(=O)(=O)c3ccc(Cl)cc3)ccc21	-2%	-3%	-8%	-74%
COc1ccc([C@@]23Oc4cc(OC)cc(OC)c4[C@]2(O)[C@H](O)[C@H](C(=O)N(C)C)[C@H]3c2ccccc2)cc1	·	-3%	11%	?
O=C(NCc1ccc2c(c1)OCO2)Nc1ccc(F)cc1	-7%	-1%	25%	10µM*
CSc1ccc(/C=N/Nc2cccc(C(=O)O)c2)cc1	-13%	12µM*	-2%	?
O=C(CNC(=O)c1ccccc1F)OCn1nnc2ccccc2c1=O	1%	-14%	-10%	1%
SMILES	Tb PFK block	PLK1 PBD block	VDR inh	BRCA1 expr act
Cc1ccccc1OCCSc1nc2ccc(NC(=O)c3cccs3)cc2s1	·	·	7%	-6%
O=C1CCCC/C1=C/Nc1ccc2c(c1)OCO2	-1%	-14%	-15%	20%
Cc1cccc(NC(=O)Nc2ccc3c(c2)CCC3)c1	-3%	3%	24%	4.5µM*
O=C(O)c1ccc(N2C(=O)CC(SC(=NCc3ccc4c(c3)OCO4)Nc3ccccc3)C2=O)cc1 (stereo not given)	-4%	53µM*	-19%	-11%
CCS(=O)(=O)N1Cc2ccccc2CC1C(=O)Nc1cccc(C)c1 (stereo not given)	2%	-10%	0%	5µM*
COc1ccc(CCNC(=O)CNC(=O)N2CC(=O)Nc3ccccc32)cc1	·	1%	·	3%
COc1ccc(/C=N\NC(=O)c2sccc2C)cc1Cn1nc(C)cc1C	2%	6%	4%	-63%
CCCCNC(=O)C1C(c2ccc(OC)cc2)=Nc2ccccc2N1C(=O)c1cccnc1 (stereo not given)	·	-7%	·	·
COc1ccc(OC)c(-c2nc3ccccc3nc2-c2ccccc2)c1	-13%	2%	10%	-42%
CN(Cc1ccsc1)C(=O)CCc1nnc(CCCc2ccccc2)o1	-4%	0%	-14%	?
